D3 ag – agonists of human D3 dopamine receptor; AID 652048; D3R DiscoveRx beta-arrestin cells, luminescence, 90 min; hit rate 0.58% among 410,000; max activation, %; P35462; in the data active = max activation above about 30%
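Agonist mode: compounds and dopamine controls were applied to plated cells for 90 min at 37 degrees C after an overnight attachment at 1500 cells/well. Luminescent read-out followed 30 - 60 minutes at room temperature with DiscoveRx detection reagent.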
D1 antagonist – antagonists of human D1 dopamine receptor | HEK293 TREx D1 cells, calcium flux, dopamine EC80; hits give low values | activity change, negative = inhibition, % at 10 µM | hit rate 3.2% among 360,000; in the data active = activity change below about -30%
Target sequence (P21728 whole entry, looked up): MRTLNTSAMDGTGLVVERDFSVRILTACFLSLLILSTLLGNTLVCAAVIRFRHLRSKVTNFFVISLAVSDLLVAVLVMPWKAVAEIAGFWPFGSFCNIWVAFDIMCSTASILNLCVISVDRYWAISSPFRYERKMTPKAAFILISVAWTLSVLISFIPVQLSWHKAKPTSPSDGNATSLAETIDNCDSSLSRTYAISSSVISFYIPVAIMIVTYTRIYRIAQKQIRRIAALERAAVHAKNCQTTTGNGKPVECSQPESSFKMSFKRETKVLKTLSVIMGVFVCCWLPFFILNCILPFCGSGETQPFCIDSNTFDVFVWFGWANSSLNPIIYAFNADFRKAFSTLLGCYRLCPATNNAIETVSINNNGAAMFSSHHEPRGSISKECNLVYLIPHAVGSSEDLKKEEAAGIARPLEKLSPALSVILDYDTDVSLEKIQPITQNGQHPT
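Using tetracycline-induced force-coupled D1 Hek293 cells and a calcium dye, signals were followed for 180 s after compound, then for 180 s after EC80 dopamine, to detect inhibitors.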
D1 agonist – human D1 receptor agonism; activation, % at 2 µM; HEK293 T-REx D1 cells, calcium flux, agonist mode; hit rate 1% among 360,000; P21728; in the data active = activation above about 30%
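Agonism was scored from calcium flux recorded over 180 s (1 read/s) after pintool compound addition, following a 10-cycle baseline. Cells were inducible force-coupled HEK293 TREx D1, plated overnight at 30 C and loaded with no-wash calcium dye.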
DRD3 antagonist – antagonists of human D3 dopamine receptor. max response, negative = inhibition, %. hit rate 2.5% among 360,000. D3R cells, DiscoveRx beta-arrestin luminescence, antagonist mode; hits give low values; in the data active = max response below about -50%
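Cells expressing the human receptor were seeded at 1500 cells/well, incubated overnight at 37 degrees C in 5% CO2, then exposed to library compounds with dopamine controls for 90 minutes at 37 degrees C before luminescent detection.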
D1 potentiator – human D1 dopamine receptor positive modulation | HEK293 TREx D1 cells, calcium flux, dopamine EC20 potentiation | hit rate 0.036% among 360,000 | potentiation, % at 10 µM | P21728; in the data active = potentiation above about 30%
Large screens that a line does not name were inactive; ! = repeats disagree. An excerpt weighted towards active compounds, which were near 6.1% of everything screened.

CCN(CC)C(=S)SCC(=O)Nc1ncc2c(n1)CCCC2=O	D1 antagonist -33
COc1ccccc1NC(=O)CCN1C(=O)C2C3CCC(C3)C2C1=O (stereo unspecified)	D1 antagonist -78.4
Cc1ccccc1C(=O)NC1CCN(Cc2nnnn2CCc2ccccc2)CC1	none
CCC(=O)N1CCc2cc(S(=O)(=O)NCCC(=O)Nc3ccc(OC)c(Cl)c3)ccc21	none (no result: DRD3 antagonist)
CC(=O)NC(C)CCc1ccccc1 (stereo unspecified)	none
CC(=O)Oc1ccc(C(=O)Nc2cccc(NC(=O)c3ccco3)c2)cc1	DRD3 antagonist -76
CCN(CC)CCNC(=O)C1c2ccccc2C(=O)N(CCOC)C1c1ccc(F)cc1 (stereo unspecified)	DRD3 antagonist -62
CCC(C)NCCOCCSc1ccc(Cl)cc1 (stereo unspecified)	DRD3 antagonist -78.3
N=c1c[n+](N2CCOCC2)[n-]o1	DRD3 antagonist -107
CCc1ccc(/C=C2/C(=O)N(c3ccccc3)C(=S)N2CC(=O)OC)s1	none
CCOc1ccc(/C=C/c2nc(C#N)c(N3CCC(C)CC3)o2)cc1	none (no result: DRD3 antagonist)
Oc1ccccc1N1CCN(CC(O)COCc2ccccc2Cl)CC1 (stereo unspecified)	DRD3 antagonist -53
Cc1nnc(N2CCCC(C(=O)NCCc3ccc(Cl)cc3)C2)c2nn(-c3ccccc3)c(C)c12 (stereo unspecified)	none (no result: DRD3 antagonist)
NC[C@H]1O[C@H](O[C@H]2[C@H](O)[C@@H](O[C@H]3O[C@H](CO)[C@@H](O)[C@H](N)[C@H]3O)[C@H](N)C[C@@H]2N)[C@H](N)[C@@H](O)[C@@H]1O	none (no result: D1 antagonist, D1 agonist, DRD3 antagonist, D1 potentiator)
Cc1ccc2c(=O)c(C(=O)c3ccccc3)cn(CC(=O)NCc3ccccc3)c2n1	none (no result: DRD3 antagonist)
COc1cccc2cc(-c3nnc(SCC(=O)Nc4ccc(NC(C)=O)cc4)n3C)oc12	D1 antagonist -57.0
OCCN1CCN(Cc2cc(Br)cc(Br)c2O)CC1	DRD3 antagonist -51
Cc1ccc(C(=O)Nc2nc3ccccc3n2CCN2CCCC2)cc1	DRD3 antagonist -61
O=[N+]([O-])c1ccc(N/N=C/c2cccc(O)c2O)c(S(=O)(=O)N2CCOCC2)c1	D1 antagonist -76, D1 agonist 58, DRD3 antagonist -64
CSCCC(NS(=O)(=O)c1ccccc1)C(=O)OCc1cc(=O)oc2cc(O)ccc12 (stereo unspecified)	DRD3 antagonist -51.7
COc1ccc2c(c1)CCc1c(C(=O)Nc3ccc(F)c(Cl)c3)noc1-2	none (no result: DRD3 antagonist)
CN1CCN(C(=O)CCN2C(=O)/C(=C\c3ccc(F)cc3)SC2=S)CC1	none (no result: D1 antagonist, D1 agonist, D1 potentiator)
CC(=O)c1ccc(NC(=O)CCCc2nc(-c3cccc(C)c3)no2)cc1	none (no result: DRD3 antagonist)
CCCCNc1c(-c2cccc(SC3CCCCC3)c2)nc2ccc(Cl)cn12	D3 ag 69!
CCNC(=O)C(C)Oc1ccc(Cl)cc1Cl (stereo unspecified)	none
Cc1ccc2c(c1)N(C(=O)NC1CCCCC1)C(C)(C)CC2C (stereo unspecified)	none
COc1cccc(NC(=O)Cn2c(=O)n(CCC(=O)NCc3ccccc3OC)c(=O)c3ccccc32)c1	none (no result: DRD3 antagonist)
CC(=O)NCc1nc2cccnc2n1Cc1ccccc1	D1 antagonist -31.9 (no result: DRD3 antagonist)
O=C(Nc1ccc(C(=O)N2CCN(c3cccc(Cl)c3)CC2)cc1)c1nsc2ccccc12	none (no result: DRD3 antagonist)
NC(=O)c1cc2cc(Cl)ccc2oc1=Nc1cccc(C(F)(F)F)c1	D1 antagonist -33
OC(c1ccc(Cl)cc1Cl)C(Cc1cccnc1)n1cncn1 (stereo unspecified)	DRD3 antagonist -75
N=C1/C(=C\c2coc3ccc(O)cc3c2=O)C(=O)N=C2SC=CN12	D1 agonist 132
COc1ccc(C2C=C(c3ccccc3)Nc3nc(CCCO)nn32)cc1 (stereo unspecified)	none
COC(=O)Cc1ccc(NC(=O)c2ccc(Br)o2)cc1	none
CN(C)c1ccc(NC(=O)CCN2CCN(c3ccccn3)CC2)cc1	D3 ag 95
O=C(C1CC1)N1CCN(Cc2ccccc2)CC1	none (no result: D1 antagonist, D1 agonist, D1 potentiator)
CCN1CCN(C(C(=O)NC2CCCCC2)c2ccc(Cl)cc2)CC1 (stereo unspecified)	DRD3 antagonist -60
COc1ccc(C2=NOC(COc3ccc([N+](=O)[O-])cc3)C2)cc1 (stereo unspecified)	D1 antagonist -32.4
COc1ccccc1NC(=O)Cc1c(C(=O)O)[nH]c2ccc(Cl)cc12	D1 agonist 31 (no result: DRD3 antagonist)
Cc1ccc(C(=O)N/C(=C\c2cccc([N+](=O)[O-])c2)C(=O)OCN2C(=O)c3ccccc3C2=O)cc1	D1 antagonist -48
CC1CCN(C2CCN(S(=O)(=O)c3ccc(C(F)(F)F)cc3)CC2)CC1	none
COc1cc(/C=C2\SC(=S)N(NC(=O)c3ccccc3O)C2=O)ccc1O	D1 agonist 90
CCOC(=O)c1c(C)c(C(=O)NCc2ccc(Cl)cc2)c(C)n1C	none (no result: DRD3 antagonist)

Source: PubChem
